LEDGF integ inh: blocks HIV-1 LEDGF/p75-dependent DNA integration; TR-FRET IN-LEDGF/p75 DNA integration, Eu/Cy5; inhibition, % at 3.7 µM; 370,000 compounds, 0.64% hits; AID 743269;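 active means inhibition above the screen-wide mean plus 3 SD, cut at about 13% in these data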;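 further: signal is the Cy5 over europium emission ratio at 671 and 618 nm; 0% = plate median of compound wells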
UHRF1 MBD2 ctr: blocks human UHRF1 binding to methylated DNA | UHRF1 binding to methylated oligo, TR-FRET | inhibition, % at 4.4 µM | 370,000 compounds, 0.75% hits; in the data active means inhibition above about 21%;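 further: UHRF1 SRA domain binding a hemimethylated CpG hairpin DNA probe; 0% = median of test compound wells and 100% = reference inhibitor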
KLK7 zymogen act: activates the human kallikrein-7 zymogen; 370,000 compounds, 0.9% hits; purified proKLK7, EDANS-DABCYL substrate fluorescence; 100% is mature enzyme control, 0% vehicle; activation, % at 7 µM; P49862;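 active means activation above the mean of all tested compounds plus 3 SD, computed per campaign excluding outliers beyond control limits, cut at about 13% in these data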
Target sequence (P49862 whole entry, looked up): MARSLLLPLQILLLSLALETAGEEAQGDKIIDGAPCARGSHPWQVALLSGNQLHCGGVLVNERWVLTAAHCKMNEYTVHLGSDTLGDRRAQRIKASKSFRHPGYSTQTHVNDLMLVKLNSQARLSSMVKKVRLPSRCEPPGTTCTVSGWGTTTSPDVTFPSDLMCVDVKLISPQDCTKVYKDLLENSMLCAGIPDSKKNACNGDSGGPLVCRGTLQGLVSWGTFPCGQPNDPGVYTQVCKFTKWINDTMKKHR
Rin1-Abl PPI inh: inhibitors of human Rin1-Abl protein interaction | TR-FRET Rin1/Abl binding, biochemical | P00519+Q13671 | inhibition, % at 7.35 µM | 360,000 compounds, 0.4% hits; in the data active means inhibition above about 5%, passing the limit was not always enough
MBD2 DNA inh: MBD2-methylated oligo binding inhibition. 370,000 compounds, 0.31% hits. TR-FRET, MBD2 binding to methylated oligonucleotide. inhibition, % at 4.4 µM. AID 686964; in the data active means inhibition above about 13%
Neddylation inh: cullin neddylation inhibition; P61081+Q13564; TR-FRET cullin neddylation, biochemical; calls only at 25 µM; 360,000 compounds, 0.58% hits; AID 651699; in the data active means inhibition above about 36%
IN multimer up: activates HIV-1 integrase multimerization in LEDGF counter-screen; activation, % at 7.7 µM; shares compounds with LEDGF integ inh; AID 1053131; TR-FRET HIV-1 integrase multimerization, biochemical; 2,000 compounds, 17% hits; in the data active means activation above about 8.9%
TR-FRET interf: optically interferes with TR-FRET readout in LEDGF counter-screen; inhibition, % at 7.7 µM; shares compounds with LEDGF integ inh; TR-FRET optical interference counterscreen, HIV-1 IN multimerization; 2,000 tested, under 10 active;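 active means inhibition above the mean over all tested compounds plus 3 SD, which no compound reached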;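 further: 0% = integrase with antibodies and DMSO and 100% = antibodies without integrase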
IN-LEDGF confirm: LEDGF/p75-dependent HIV-1 integration inhibition, confirmation. shares compounds with LEDGF integ inh. TR-FRET LEDGF/p75-dependent HIV-1 integration, biochemical. inhibition, % at 3.7 µM. 2,000 compounds, 36% hits; in the data active means inhibition above about 14%
Starred values were filed as active, the others as inactive; i = inactive; · = no result given. Most compounds without a hit are left out; they make up all but 3.1% or so of the library.

SMILES	LEDGF integ inh	UHRF1 MBD2 ctr	KLK7 zymogen act	Rin1-Abl PPI inh	MBD2 DNA inh	Neddylation inh	IN multimer up	TR-FRET interf	IN-LEDGF confirm
COc1ccccc1Cc1c(-c2ccco2)nc2cc(C)c(Br)c(C)n12	14*	25*	-1	·	10	i	6	-22	21*
N#CCCn1[nH]c(-c2ccccc2)cc1=O	27*	18	0	-1	11	i	7	-23	6
CCCCOc1cccc(C(=O)NCCc2ccccc2-c2ccccc2CCC(=O)NCc2ccccc2)c1	-3	0	1	·	1	·	·	·	·
CN(CC(=O)Nc1ccc(F)c(F)c1F)C(=O)c1ccc2c(c1)S(=O)(=O)N=C1CCCCCN12	-1	0	0	0	-2	i	·	·	·
CC1CCN(C(=O)c2ccc3c(c2NCCO)C(=O)c2ccccc2C3=O)CC1	-1	-20	0	-21	-27	i	·	·	·
O=C(CCSc1ccccc1)Nc1nnc(-c2ccccc2)o1	16*	-1	-1	1	2	i	-3	16	2
Cc1cc(SCC(=O)NCCN2C(=O)CSC2=O)nc2c(C)cccc12	23*	2	0	0	2	i	6	-30	1
C[C@@H]1CCCCO[C@H](CN(C)Cc2ccccc2)[C@@H](C)CN([C@H](C)CO)C(=O)c2cc(NC(=O)c3ccccc3)ccc2O1	6	0	2	2	0	i	·	·	·
CNc1ccc(Br)cc(C(=O)/C=C/c2cccc(OC)c2)c1=O	12	-2	2	4	-3	i	·	·	·
COc1ccccc1S(=O)(=O)N(C)C[C@H]1OCc2cnnn2CCCC(=O)N([C@@H](C)CO)C[C@@H]1C	53*	-2	0	-4	-1	i	0	0	-17
COc1ccc(CNc2ccccc2)cc1Br	22*	1	0	1	3	i	0	2	3
COc1ccc(N=C2NC(=O)/C(=C\C=C\c3ccco3)S2)cc1	23*	4	0	2	7	i	16*	-83	55*
CC(C)C#Cc1ccc2c(c1)O[C@@H](CN(C)C(=O)c1cnccn1)[C@@H](C)CN([C@@H](C)CO)S2(=O)=O	-5	4	0	-2	5	i	·	·	·
CN1CCN(CP(=O)(N2CCOCC2)N2CCOCC2)CC1	27*	-1	-1	-1	-3	i	6	-21	3
COCCn1c(N)c(C(=S)NC(=O)c2cccs2)c(=O)[nH]c1=O	5	1	1	-2	-4	i	·	·	·
Cc1ccc(CSc2ccc3nnc(-c4cccnc4)n3n2)cc1	14*	1	0	-5	2	i	0	0	6
Cc1cc(N2CCN(C(C(=O)NC3CCCC3)c3ccc(-c4ccccc4)cc3)CC2)c2ccccc2n1 (configuration not stated)	7	-3	0	·	1	i	·	·	·
O=C(O)C1CC(c2ccccc2)=NO1 (configuration not stated)	1	4	0	2	2	i	·	·	·
CC(O)CC(=O)OC[C@]12CC[C@H]3[C@@](C)(CC[C@H]4C(C)(C)CCC[C@]34C)[C@@H]1CC(C1=CC(=O)OC1O)O2 (some centres not stated)	23*	0	0	3	1	i	0	2	41*
CC(C)[C@H](NS(=O)(=O)c1ccc2c(c1)OCCO2)C(=O)OCC(=O)Nc1cccc(Cl)c1Cl	18*	-3	0	-1	-6	i	1	-4	-1

Assay outcomes deposited in PubChem by several laboratories.
